# Cycloheximide cs: affects cycloheximide protein synthesis inhibition readout, counter-screen. hit rate 12% among 300,000. cell reporter, cycloheximide protein synthesis inhibition counterscreen. AID 2314. max response, %; in the data active = max response mostly above about 13%, no sharp cut-off; inactive = mostly below about 14%; also: read at 38.3 µM for the half of the compounds with a filed dose; 0% is about no effect
# LASV entry inh: inhibitors of Lassa virus binding or cell entry; hit rate 1.2% among 300,000; Lassa virus pseudotype entry inhibition, cell reporter; Potency, µM (titrated, usually from 37.9 µM), for the others: at the top dose activity change, negative = inhibition, actives largely listed as inhibitors; calls by dose curve; tested in HEK293 cells; also: potency is read from the fitted curve at half-maximal effect; % is scaled to controls: 0 for no effect and ±100 for the full control effect; nearly all actives have a fitted effect of over 50% in size
# Shiga inhibitor: blocks Shiga toxin action in Vero cells; Vero cells, Shiga toxin protein synthesis inhibition reporter; inhibition, % at 38.7 µM; hit rate 9.2% among 290,000; AID 2315; in the data active = inhibition mostly above about 28%, no sharp cut-off; inactive = mostly below about 43%; also: 0% is about no effect
# MARV entry inh: Marburg virus entry inhibition. Marburg virus pseudotyped entry inhibition, cell reporter. Potency, µM (series often up to 37.8 µM), inactives show at the top dose activity change, negative = inhibition, actives largely listed as inhibitors. AID 540276. hit rate 1.8% among 300,000; calls by dose curve; tested in HEK293 cells; also: potency is read from the fitted curve at half-maximal effect; % is scaled to controls: 0 for no effect and ±100 for the full control effect
# * hit, by the source's call; u = inconclusive; x = not tested or not shown; + = active, no number; [ ] = remark or other dose. An excerpt weighted towards active compounds, which were near 12% of everything screened.
SMILES,Cycloheximide cs,LASV entry inh,Shiga inhibitor,MARV entry inh
CCc1ccccc1NC(=O)N1CC(C)Sc2ccccc21 (configuration not stated),x,11%[46.1 µM],x,x
S=c1[nH]nc(-c2ccncc2)n1/N=C/C(Cl)=C\c1ccccc1,24*,x,61*,x
CCCc1nn(C)c(C(=O)Nc2cccc(CC)c2)c1Cl,18*,2%,+,u
Cc1ccccc1C(=O)NNC(=S)NC(=O)c1ccccc1,17*,u,28*,u
Nc1nccc(/C=C/c2c(F)cccc2Cl)n1,28*,3%,68*,-26%[46.1 µM]
CCCC(C)NC(=O)c1ccc(F)cc1 (configuration not stated),27*,2%,50*,1%[46.1 µM]
COCC(=O)n1nc(-c2ccc(C)cc2)nc1NCc1ccc(F)cc1,12*,-7%,86*,10%[46.1 µM]
Cc1ccc(C(=O)Nc2ccc3c(c2)OCO3)cc1NC(=O)c1ccco1,27*,x,74*,x
O=C(NNC(=O)c1ccccc1O)c1ccc(Cl)c(S(=O)(=O)N2CCCCC2)c1,x,3%,x,u
Cc1cccc(NC(=O)CN(CC2CCCO2)C(=O)c2cc(S(=O)(=O)N(C)C)ccc2F)c1C (configuration not stated),x,-20%[46.1 µM],x,3%[46.1 µM]
Cc1ccc(/C(N)=N/OC(=O)CSc2ccccc2)cc1,60*,-14%,79*,-20%[46.1 µM]
COc1ccc(N2CCN(C(=O)[C@H](Cc3c[nH]c4ccccc34)NC(C)=O)CC2)cc1,4,x,20,12%[46.1 µM]
Cc1cc(C)c(C(=O)COC(=O)c2cccnc2Cl)c(C)c1,56*,2%[46.1 µM],90*,u
COc1cccc(CN2CC=C(c3ccc(F)cc3)CC2)c1,-2,-2%,-5,-19%
CS(=O)(=O)c1ccc(S(=O)CC(=O)Oc2ccc(Cl)cc2)c([N+](=O)[O-])c1 (configuration not stated),-1,u,24,11µM*
Cc1ccc(S(=O)(=O)Nc2ccccc2CNc2ccccn2)cc1,22*,18%,37*,-3%
C=C(C)CN(CC)C(=O)CCc1nnc(CCCc2ccccc2)o1,39*,-20%,61*,-16%[46.1 µM]
COCc1cc(/C=N\NC(=O)COc2ccc(Cl)cc2)ccc1OC,-4,u,-6,-41%
Cc1ccc2c(=O)cc(C(=O)Nc3ccc(S(=O)(=O)N4CCC(C)CC4)cc3)oc2c1C,x,0%[46.1 µM],x,u
Cc1ccc(Cl)c(NC(=O)CCl)c1Cl,3,u,7,6.3µM*
Cc1c(C(=O)NC2=NCCS2)oc2ccccc12,33*,u,56*,u
O=C(O)CCc1ccc(-c2ccccc2)n1-c1ccc(C(=O)O)cc1,0,12%[46.1 µM],39,12%[46.1 µM]
Cc1nnc(SC(C)C(=O)Nc2c(C)n(C)n(-c3ccccc3)c2=O)n1N (configuration not stated),5,8%,14,u
O=C(CCCOc1ccc(Cl)cc1Cl)NCCc1nnc2ccccn12,15,-24%[46.1 µM],19*,-3%[46.1 µM]
CCOC(=O)c1ccc(N2C(=O)C3CC=CCC3C2=O)cc1 (configuration not stated),19*,7%,21,23%
SMILES,Cycloheximide cs,LASV entry inh,Shiga inhibitor,MARV entry inh
CC(=O)c1ccc(NC(=O)c2ccc(-c3ccc(Cl)cc3)o2)cc1,x,-1%[46.1 µM],x,x
Cc1cccn2c(=O)c(C=O)c(NCc3ccccc3)nc12,5,x,20,x
Fc1cccc(-c2cc3nc4c(c(N5CCOCC5)n3n2)CCCC4)c1,52*,-3%,48*,u
Cc1ccc2c(=O)cc(C(=O)Nc3ccc(S(=O)(=O)Nc4nc(C)cc(C)n4)cc3)oc2c1,x,21%[46.1 µM],x,9%[46.1 µM]
Cc1cc(C)cc(NC(=O)C2CCN(C(=O)[C@@H]3Cc4ccccc4CN3)CC2)c1,-3,x,17,x
COc1ccccc1CNC(=O)c1ccc(CS(=O)(=O)c2ccc(C)cc2)o1,1,x,-5,x
COc1cccc(C2Nc3ccccc3C(=O)N2c2ccc(F)cc2)c1O (configuration not stated),59*,1%[46.1 µM],79*,u
CC1=CC(C)(C)Nc2ccc(OS(=O)(=O)c3ccc(C)cc3)cc21,31,-14%,40*,-17%
Cc1ccc(CSc2nc3ccc(NC(=O)CC(C)C)cc3s2)cc1,x,-11%[46.1 µM],x,-18%[46.1 µM]
COc1ccc(-c2cc(C(=O)N/N=C/c3cccnc3)c3ccccc3n2)cc1,27*,10µM*,31,u
CC(C)CC(=O)NC(NC(=S)Nc1ccccc1)C(Cl)(Cl)Cl (configuration not stated),1,x,-4,u
Fc1ccc(N2Cc3ccsc3C=N2)cc1,25*,3%[46.1 µM],63*,19%[46.1 µM]
COC(=O)c1cc(S(=O)(=O)NCC2CCN(Cc3cccc(Cl)c3)CC2)c[nH]1,-3,x,-1,x
COc1ccc(C2CC(=O)c3cc(-c4nc(-c5ccc(C)cc5)cs4)c(=O)[nH]c3C2)cc1 (configuration not stated),x,-8%[46.1 µM],x,-1%[46.1 µM]
CCOc1ccc(CCNC(=O)CCn2c(=O)c3cccn3c3cccnc32)cc1,x,-2%[46.1 µM],x,x
O=c1cc(CN2CCCc3ccccc32)nc2sccn12,24*,u,59,3%
COC(=O)c1ccccc1NC(=O)COC(=O)c1ccccc1N=Nc1ccc(N(C)C)cc1,17,3%,16,-34%
Cc1cnn(-c2cc(N/N=C/c3ccccc3)ncn2)c1,16,-14%,37,3%
CCN(CC)S(=O)(=O)c1cccc(C(=O)Nc2cccc(C)c2)c1,27*,-15%,25,15%
COc1ccc(C2C(C(=O)N3CCCCC3)CCC(=O)N2c2cc(OC)c(OC)c(OC)c2)cc1 (configuration not stated),-1,7.3µM*,-4,11%
CCCC(=O)N1CCCC(c2nc(-c3cccc(OC)c3)no2)C1 (configuration not stated),32*,u,77*,u
CC(=O)c1cccc(CN2CCC(C(=O)Nc3cccc(-c4ccn[nH]4)c3)CC2)c1,2,3%,-6,u
Cc1cccc(NC(=O)Nc2ccc(Cl)cc2)n1,22*,-7%,39*,11%
Oc1ccccc1/C=C/c1noc(-c2ccccc2O)n1,33*,x,70*,-24%[46.1 µM]
CN1CCN(c2ccc(NC(=O)CN3CCOCC3)cc2F)CC1,-3,3%,1,u
SMILES,Cycloheximide cs,LASV entry inh,Shiga inhibitor,MARV entry inh
CCOC(=O)c1sc(SC)nc1N,16*,7%[46.1 µM],20,9%[46.1 µM]
Cc1c(Cl)cccc1-n1c(SCC(=O)NCc2ccccc2)nc2n[nH]c(C)c2c1=N,x,-27%[46.1 µM],x,x
Cn1c(CN2CCCCC2)nc2cc(NC(=O)c3cccc(Br)c3)ccc21,15,u,19,u
CC(=O)c1cccc(OCc2cc(C(=O)N(C)Cc3ccc(C)o3)no2)c1,22*,-11%,79*,16%
Cc1cc(C)cc(NC(=O)c2c(C)nc3ccccn23)c1,11,2%[46.1 µM],16,u
O=C(Nc1cc(Cl)ccc1N1CCOCC1)C1=COCCO1,x,-13%,x,u
COC(=O)c1c(NC(=O)COc2cc(C)c(Cl)c(C)c2)sc2c1CCCC2,x,11%[46.1 µM],x,x

# From PubChem
